Out of some 360,000 compounds screened, about 3,100 (0.86%) were called active. What follows is part of a selection rich in actives, with near analogues and random picks from the rest. A number with no mark means an inactive call.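 How the source made its calls: active means inhibition or corrected inhibition above about 18%, plus a signal ratio from 0.5 to 1.5 (limit read from the data, passing the limit was not always enough); inactive means the rest.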
target: Neuropilin-1 (Homo sapiens) (UniProt O14786); experiment: NRP-1/CendR peptide interaction modulators – biochemical, fluorescence polarization, uHTS, primary screen (AID 602438); details: FAM-RPARPAR peptide binding to NRP-1, fluorescence polarization; at 25 µM; stronger effect = higher value
Sequence (O14786 whole entry, looked up): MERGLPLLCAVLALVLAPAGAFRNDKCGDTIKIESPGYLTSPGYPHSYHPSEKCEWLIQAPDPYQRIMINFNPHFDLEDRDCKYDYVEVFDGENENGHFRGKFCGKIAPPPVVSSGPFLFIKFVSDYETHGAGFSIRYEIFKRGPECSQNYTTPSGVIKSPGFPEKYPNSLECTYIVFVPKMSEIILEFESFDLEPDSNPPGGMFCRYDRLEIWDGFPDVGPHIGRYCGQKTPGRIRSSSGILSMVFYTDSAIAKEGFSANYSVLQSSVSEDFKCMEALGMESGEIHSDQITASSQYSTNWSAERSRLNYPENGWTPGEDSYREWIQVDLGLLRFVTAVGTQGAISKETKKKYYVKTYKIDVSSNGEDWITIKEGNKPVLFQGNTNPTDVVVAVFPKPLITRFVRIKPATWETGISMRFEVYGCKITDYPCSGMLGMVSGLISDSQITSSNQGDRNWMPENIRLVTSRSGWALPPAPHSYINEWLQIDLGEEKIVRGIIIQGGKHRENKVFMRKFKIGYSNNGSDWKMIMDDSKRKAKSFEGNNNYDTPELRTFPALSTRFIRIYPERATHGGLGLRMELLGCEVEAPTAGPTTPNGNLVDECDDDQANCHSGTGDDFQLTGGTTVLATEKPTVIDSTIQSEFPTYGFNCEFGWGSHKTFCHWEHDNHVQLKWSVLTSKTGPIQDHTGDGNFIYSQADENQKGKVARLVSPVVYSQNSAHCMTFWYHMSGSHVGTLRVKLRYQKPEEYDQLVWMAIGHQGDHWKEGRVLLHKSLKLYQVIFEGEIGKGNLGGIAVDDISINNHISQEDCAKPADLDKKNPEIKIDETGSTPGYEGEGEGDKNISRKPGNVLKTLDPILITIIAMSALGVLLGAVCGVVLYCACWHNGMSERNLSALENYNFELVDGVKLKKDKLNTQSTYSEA

Compound | inhibition
CCOc1cc(CNCCN(C)C)c(Cl)cc1OCC(=O)NCCc1ccccc1 | -1.5%
CCCOc1ccc(CNC(=O)C2CCN(c3nn4c(=O)cc(C)nc4s3)CC2)cc1 | -7.5%
COC(=O)C(Cc1c[nH]c2ccccc12)NC(=O)CCNC(=O)c1ccco1 (stereo unspecified) | 22.2% (active)
O=C(O)C1CCCN1c1nc(Cl)ccc1[N+](=O)[O-] (stereo unspecified) | -0.9%
CN1CCCc2cc(C#N)c(=O)[nH]c21 | 4.8%
Cc1ccc2c(c1)C1C[N+](C)(CC(=O)c3ccccc3)CCC1N2C(=O)c1ccccc1Cl (stereo unspecified) | 5.2%
N#Cc1cccc(CN2CCC(=O)N(CCO)CC2)c1 | 21.1% (active)
N#CCN(C(=O)COC(=O)C1CC2CCCC(C1)C2=O)c1ccccc1 (stereo unspecified) | -17.5%
C=C1C(=O)OC2C1CCC(C)=CCCC1(C)OC21 (stereo unspecified) | -0.7%
Cc1c(CC(=O)N2CCN(C(=O)C3COc4ccccc4O3)CC2)c(=O)oc2c(O)c(O)ccc12 (stereo unspecified) | -49.5%
CCc1cc2c(=O)c(-c3nc4ccccc4n3C)c(CCCC(=O)O)oc2cc1OC(=O)C(C)(C)C | 3.6%
O=[N+]([O-])/C=C/c1ccc2c(ccn2Cc2ccccc2)c1 | -5.7%
O=C(c1c(F)cccc1Cl)N1CCN(S(=O)(=O)c2ccc3c(c2)OCCCO3)CC1 | 2.8%
CCOC(=O)C1(C)CCCN(C(=O)c2ccc(F)c(Cl)c2)C1 (stereo unspecified) | 16.4%
COc1ccc(C2CC(c3cccs3)=NN2C(=O)COC(=O)c2cc3ccccc3cc2O)cc1OC (stereo unspecified) | 6.7%
Cc1ccc(-n2c(C)cc(/C=N\NC(=O)CC(=O)NC(C)C)c2C)cc1 | 32.4% (active)
COCCN1C(=O)N[C@@H](CCc2ccccc2)[C@H](C(C)=O)[C@H]1C | 23.7% (active)
CSc1ccccc1NC(=O)c1cc(Cl)sc1Cl | -5.4%
O=C(c1ccc(N2CCOCC2)c([N+](=O)[O-])c1)N1CCN(S(=O)(=O)c2cccs2)CC1 | -14%
Cc1cccc(C)c1NC(=O)C(c1cccc(F)c1)N1CCN(C)CC1 (stereo unspecified) | 1.1%
COC(=O)c1cc(NC(=O)CN2CCC(C(N)=O)(N3CCCCC3)CC2)cc(C(=O)OC)c1 | 20.2% (active)

Compound | inhibition
O=C(COC(=O)c1ccc(S(=O)(=O)Nc2ccccc2)cc1)NCC1CCCO1 (stereo unspecified) | 9.7%
O=C(NCCN1CCOCC1)c1ccccc1N1C(=O)[C@@H]2Cc3c([nH]c4ccccc34)C(c3cccc(Cl)c3)N2C1=O (stereo partly specified) | -5.5%
COc1ccc(C2CC(c3cccs3)=NN2C(=O)CSc2nncs2)cc1OC (stereo unspecified) | 28.8% (active)
CCOCCn1[nH]c2ccccc2c1=O | 8.9%
Cc1cccc(NS(=O)(=O)c2cc(Cl)ccc2Cl)n1 | 7.9%
COc1cccc(N(C(=O)c2ccn[nH]2)C2(C(=O)Nc3c(C)cccc3C)CCCCC2)c1 | 20.6% (active)
CCN(Cc1ccccc1)S(=O)(=O)c1cc(C(=O)O)ccc1OC | 13.4%
O=C(OCc1ccc([N+](=O)[O-])cc1)C1CC(=O)N(Cc2ccccc2Cl)C1 (stereo unspecified) | -11.4%
CCOC(=O)CSc1nccc(N(C)C)c1C#N | 25.2% (active)
CC(=O)Nn1cc2c(=O)n(C)c(=O)n(C)c2c1 | -0.7%
O=C(CNC(=O)c1n[nH]c2ccccc12)Nc1cc(Cl)ccc1Cl | 3.5%
Cc1nnc(SC(C)C(=O)Nc2ccc(S(=O)(=O)NC3CCCCC3)cc2)s1 (stereo unspecified) | 25.4% (active)
COc1ccc(Cl)cc1S(=O)(=O)N1CCN(CC(=O)C(C)(C)C)CC1 | 21.7% (active)
O=C(Cc1ccc(S(=O)(=O)N2CCOCC2)s1)N1CCN(c2ccc(C(F)(F)F)cc2[N+](=O)[O-])CC1 | 27.6% (active)
Cc1ccc(F)c(S(=O)(=O)NC(=O)C2(C)CCN2C(=O)c2ccco2)c1 (stereo unspecified) | 24.2% (active)
CCOC(=O)C1=CC[C@@H](c2ccccc2)N(S(=O)(=O)c2ccc(C)cc2)[C@H]1c1cccc(OC)c1 | 26% (active)
CC1(c2cccc(Br)c2)NC(=O)N(CC(=O)NCCC2=CCCCC2)C1=O (stereo unspecified) | 6.7%
CC1(C)NC(=O)N(CC(=O)N2CCN(S(=O)(=O)c3ccccc3F)CC2)C1=O | -17.9%
CCOC(=O)CSc1nc(N2CCOCC2)c2c(c1C#N)CC(C(C)C)OC2 (stereo unspecified) | -2%
CN(C)C(CNC(=O)c1cc(Br)c(Br)s1)c1ccco1 (stereo unspecified) | -4.5%
CC(C)NC(=O)c1ccccc1S(=O)c1ccccc1C#N (stereo unspecified) | -10.3%

Compound | inhibition
CCN1C(=S)N[C@@H](CCc2ccccc2)[C@H](C(=O)OC)[C@H]1C | 10.2%
NC(=O)COc1ccccc1C(=O)NC12CC3CC(CC(C3)C1)C2 | -2.6%
O=C(NCC(O)c1ccc([N+](=O)[O-])cc1)C1CCCCC1 (stereo unspecified) | 11.3%
O=C(COc1ccc(S(=O)(=O)NCCc2ccccc2)cc1)N1CCCC1 | 0.6%
CCCCCn1nnnc1-c1nc2cc3ccccc3cc2[nH]c1=O | 0%
Cc1ccc2c(c1)N(CCCC(=O)NCc1cccnc1)C(=O)CO2 | 12.9%
COc1ccc(S(=O)(=O)c2c[nH]c(=S)[nH]c2=O)cc1Cl | -6%
COc1cc(C2C(C(=O)c3sc(C)nc3C)=C(O)C(=O)N2CCN(C)C)cc(OC)c1OC (stereo unspecified) | 0.6%
Cc1coc2c(O)cc3c(c12)OC1(N2CCCCC2)C(=O)NCCCC31 (stereo unspecified) | 26.1% (active)
CCCCCNC(=O)c1cccnc1SCC(=O)Nc1ccccc1OC | -0.3%
Cc1cc(NC(=O)CSc2nc(=O)cc(N)n2-c2ccc(F)cc2)no1 | 8.7%
O=C(CC1SC(=Nc2ccccc2F)N(CCN2CCOCC2)C1=O)Nc1ccc(F)cc1F (stereo unspecified) | -6.8%
O=C(CN1CCN(Cc2ccc(F)cc2Cl)C1=O)NCc1cccs1 | -1.9%
Cc1nc(S(=O)(=O)c2ccc(Br)cc2)nc2c1CCC2 | 0.1%
COC(=O)C1CCN(C(=O)c2ccc3oc(Cc4ccc(Cl)cc4)nc3c2)CC1 | 8.2%
COc1ccc(S(=O)(=O)N2CCCC(C(=O)Nc3ccc(NC(=O)c4ccccn4)cc3)C2)cc1 (stereo unspecified) | 0.1%
Cc1ccc(CC2CC(=O)N(c3ccc4c(c3)OCCO4)C2=O)cc1 (stereo unspecified) | 4.8%
O=S(=O)(c1ccc(Cl)cc1)c1nc(-c2ccccc2F)oc1NCCN1CCOCC1 | 5.8%
CC1CCN(S(=O)(=O)c2ccc(S(=O)(=O)NCc3ccco3)cc2)CC1 | 8.7%

From PubChem BioAssay AID602438 (Sanford-Burnham Center for Chemical Genomics, 2012)
